Measurements from PubChem BioAssay AID1159580 (chemical genetic matrix, 2015).
The whole screen tested about 5,500 compounds, of which about 2,000 (36%) were called active. Inconclusive results (about 18%) are left out. Rule as the data show it: active = normalized growth mostly below about 0.91 (no sharp cut-off); inconclusive = no clear call, values can overlap the other calls; inactive = mostly above about 0.92. This is one part of the list.

Assay: chemical genetic growth profiling, strain panel (AID 1159580);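 also: tested at 20 µM; growth read once vehicle control cultures reached saturation at 30 °C; 1 = growth at the plate median or of vehicle wells; lower values mean less growth of the strain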
Conditions: growth OD
[1] = S. cerevisiae deletion strains, locus YDR150W, strain NUM1, stronger effect = lower value
[2] = S. cerevisiae deletion strains, locus YJR075W, strain HOC1, stronger effect = lower value
[3] = S. cerevisiae deletion strains, locus YMR263W, strain SAP30, stronger effect = lower value
[4] = S. cerevisiae deletion strains, locus YNL128W, strain TEP1, stronger effect = lower value
[5] = S. cerevisiae deletion strains, locus YNL153C, strain GIM3, stronger effect = lower value
[6] = S. cerevisiae deletion strains, locus YNL322C, strain KRE1, stronger effect = lower value

Measured: normalized growth

O=C(O)CCCCCC[C@H]1C(=O)NC(=O)N1CC[C@@H](O)C1CCCCC1
inactive: S. cerevisiae deletion strains, locus YAL040C, strain CLN3, stronger effect = lower value 0.969 | S. cerevisiae deletion strains, locus YCL061C, strain MRC1 (second series), stronger effect = lower value 0.985 | [1] 0.996 | S. cerevisiae deletion strains, locus YDR363W, strain ESC2, stronger effect = lower value 0.985 | S. cerevisiae deletion strains, locus YER002W, strain NOP16, stronger effect = lower value 0.936 | S. cerevisiae deletion strains, locus YGR229C, strain SMI1, stronger effect = lower value 0.999 | [2] 0.996 | [3] 0.993 | S. cerevisiae deletion strains, locus YMR307W, strain GAS1, stronger effect = lower value 1 | [4] 0.942 | [5] 0.971 | S. cerevisiae deletion strains, locus YNL175C, strain NOP13, stronger effect = lower value 0.987 | S. cerevisiae deletion strains, locus YNL197C, strain WHI3, stronger effect = lower value 0.962 | S. cerevisiae deletion strains, locus YNL224C, strain SQS1, stronger effect = lower value 0.982 | [6] 0.99 | S. cerevisiae deletion strains, locus YOR083W, strain WHI5 (second series), stronger effect = lower value 0.985

COc1ccccc1C1OC(=O)CC1C(=O)O (stereo not given)
inactive: S. cerevisiae deletion strains, locus YBR229C, strain ROT2, stronger effect = lower value 1.02 | S. cerevisiae deletion strains, locus YCL061C, strain MRC1, stronger effect = lower value 0.989 | S. cerevisiae deletion strains, locus YDL101C, strain DUN1, stronger effect = lower value 1 | S. cerevisiae deletion strains, locus YDL134C, strain PPH21, stronger effect = lower value 1.03 | [1] 0.947 | S. cerevisiae deletion strains, locus YEL061C, strain CIN8, stronger effect = lower value 1 | S. cerevisiae deletion strains, locus YGR078C, strain PAC10, stronger effect = lower value 0.987 | S. cerevisiae deletion strains, locus YHR030C, strain SLT2, stronger effect = lower value 0.963 | S. cerevisiae deletion strains, locus YHR087W, strain rtc3, stronger effect = lower value 1.03 | S. cerevisiae deletion strains, locus YJL187C, strain SWE1, stronger effect = lower value 1.01 | S. cerevisiae deletion strains, locus YJR043C, strain POL32, stronger effect = lower value 0.98 | [2] 0.986 | S. cerevisiae deletion strains, locus YLR039C, strain RIC1, stronger effect = lower value 1.02 | S. cerevisiae deletion strains, locus YLR058C, strain SHM2 (second series), stronger effect = lower value 1.01 | S. cerevisiae deletion strains, locus YLR085C, strain ARP6, stronger effect = lower value 1.02 | S. cerevisiae deletion strains, locus YLR262C, strain YPT6, stronger effect = lower value 1.02 | S. cerevisiae deletion strains, locus YML094W, strain GIM5, stronger effect = lower value 1.02 | S. cerevisiae deletion strains, locus YMR219W, strain ESC1, stronger effect = lower value 1.01 | [3] 0.968 | [4] 1.02 | [5] 1 | S. cerevisiae deletion strains, locus YNL298W, strain CLA4 (second series), stronger effect = lower value 0.998 | [6] 0.999 | S. cerevisiae deletion strains, locus YNR030W, strain Alg12, stronger effect = lower value 1.01 | S. cerevisiae deletion strains, locus YOL006C, strain TOP1, stronger effect = lower value 1.07 | S. cerevisiae deletion strains, locus YPL055C, strain LGE1, stronger effect = lower value 0.955 | S. cerevisiae deletion strains, locus YPL241C, strain CIN2, stronger effect = lower value 0.989 | S. cerevisiae deletion strains, locus YPR135W, strain CTF4, stronger effect = lower value 1.02 | S. cerevisiae strains, strain wild type, stronger effect = lower value 1.02
